This is a sample that favours compounds with a hit; in the whole collection about 8.3% have one here.
Gal4-VP16 FLuc: Gal4-VP16 reporter inhibition counter-screen. Drosophila S2 Gal4-VP16 UAS-luciferase, luminescence, 20 h. Potency, µM (doses to about 53.6 µM), inactives show top-dose activity, negative = inhibition, hits mostly inhibitors. 310,000 tested, 3.5% active. AID 2546;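 note: Gal4-VP16 expression switched on by copper sulfate through the metallothionein promoter; potency is the fitted concentration of half-maximal effect; % is set by controls: 0 for no effect and ±100 for the full control effect; nearly all actives have a fitted effect of over 50% in size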
SW480 rerep: induces DNA re-replication in SW480 colon adenocarcinoma cells | SW480 DNA re-replication, Hoechst DNA content imaging, 48 h | Potency, µM (series often up to 46.1 µM), for inactives: at the top dose re-replication activation, most hits filed as activators | 340,000 tested, 1.8% active | AID 624297; note: potency is the fitted concentration of half-maximal effect; % of control where 0% means no effect; nearly all actives have a fitted effect of over 55% in size
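SW480 cells exposed to compounds for 48 hr at 37 C, 5% CO2, then Hoechst-stained 40 min. Nuclear DNA content imaged by fluorescence scanning (405 nm excitation, 500-530 nm emission); re-replication scored as increased high-intensity nuclei.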
RORg inh: inhibitors of mouse ROR gamma transcriptional activity; AID 2551; Drosophila S2 Gal4-RORgamma UAS-luciferase reporter, 20 h; 310,000 tested, 5.4% active; Potency, µM (doses to about 53.6 µM), inactives show at the top dose activity change, negative = inhibition, hits mostly inhibitors; note: potency is the fitted concentration of half-maximal effect; % is set by controls: 0 for no effect and ±100 for the full control effect; nearly all actives have a fitted effect of over 60% in size
Target sequence (P51450 whole entry, looked up, the tested form may be a part): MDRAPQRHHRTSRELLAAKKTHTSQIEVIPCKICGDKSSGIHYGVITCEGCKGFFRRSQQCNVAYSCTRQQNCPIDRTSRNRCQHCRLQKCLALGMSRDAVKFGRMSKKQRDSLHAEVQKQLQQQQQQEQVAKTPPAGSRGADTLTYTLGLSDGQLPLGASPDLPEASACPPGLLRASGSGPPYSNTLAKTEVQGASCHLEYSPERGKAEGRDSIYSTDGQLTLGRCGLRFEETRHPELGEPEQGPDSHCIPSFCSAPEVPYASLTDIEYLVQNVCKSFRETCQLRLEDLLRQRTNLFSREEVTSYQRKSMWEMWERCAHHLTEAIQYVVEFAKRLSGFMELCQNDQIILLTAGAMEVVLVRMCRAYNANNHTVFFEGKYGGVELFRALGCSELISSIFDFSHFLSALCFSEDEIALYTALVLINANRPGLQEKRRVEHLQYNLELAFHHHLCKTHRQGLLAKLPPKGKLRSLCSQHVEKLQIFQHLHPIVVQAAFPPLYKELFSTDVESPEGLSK
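Read-out: Photinus luciferase luminescence; inhibitors lower reporter signal. Insect Schneider cells with Gal4-ROR gamma fusion under metallothionein promoter, UAS reporter; 700 uM final copper sulfate induction, 20 hr, ambient temperature.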
Chronic BCR inh: chronic active BCR signaling inhibition; ABC-DLBCL IkBa-CBG/CBR reporter, luminescence ratio, 4 h; Potency, µM (titrated, usually from 46.1 µM), for the others: at the highest dose activity change, negative = inhibition, most hits filed as inhibitors; 340,000 tested, 0.05% active; active = well fitted inhibition curve with a large enough effect in the signal ratio, with a control signal flat, not every such curve was filed as active; inconclusive = small, poorly fitted or top-dose-only effect, or effect the other way, or a change in a side signal; the % refers to the signal ratio;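 note: potency is the fitted concentration of half-maximal effect; plate controls were basal doxycycline-induced cells for no effect and cells given 10 µM MG132 for full effect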
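TMD8 ABC-DLBCL cells carrying doxycycline-inducible green luciferase fused to IkappaBalpha plus unfused red luciferase were exposed to compounds (up to 46 uM) for 4 hrs at 37C. Activity came from the overlap-corrected green/red luminescence ratio.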
MCF10A rereplic: DNA re-replication induction in MCF 10a cells. Potency, µM (top dose mostly 46.1 µM), for inactives: top-dose activity, positive = re-replication, most hits filed as activators. MCF 10A DNA re-replication, Hoechst nuclear intensity, 48 h. AID 624296. 350,000 tested, 2.9% active; note: potency is the fitted concentration of half-maximal effect; % of control where 0% means no effect; nearly all actives have a fitted effect of over 50% in size
Giardia kill: kills Giardia lamblia | Giardia lamblia trophozoite viability | activity change, % at 7.66 µM, hits read low | 340,000 tested, 0.15% active; in the data active = activity change below about -80%; inconclusive = between about -30% and that limit;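 note: parasites exposed to compound for two days anaerobically before the ATP read; % is set by controls: 0 for no effect and ±100 for the full control effect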
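ATP-content bioluminescence gauges trophozoite survival. Cells (100/well) receive compound and incubate anaerobically for 48 hrs at 37 deg C; detection reagent follows for 15-30 min at room temperature.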
An asterisk follows results filed as active; u = inconclusive; x = no result shown; ! = a repeat was not active; [ ] = remark or other dose. Unless noted, calls come from the whole dose curve; as a rule, active = well fitted curve in the direction sought with a large enough effect; inconclusive = small, poorly fitted or top-dose-only effect, or another doubt; inactive = no such curve, though single readings can be large; an effect the other way counts as inactive or inconclusive.

SMILES | Gal4-VP16 FLuc | SW480 rerep | RORg inh | Chronic BCR inh | MCF10A rereplic | Giardia kill
CNC(=S)S | -6% | x | -5% | x | x | x
C=C(Cl)Cl | 1% | x | 15% | x | x | x
COC(C(=O)C(O)C(C)O)C1Cc2cc3cc(OC4CC(OC5CC(O)C(OC)C(C)O5)C(OC(C)=O)C(C)O4)c(C)c(O)c3c(O)c2C(=O)C1OC1CC(OC2CC(OC3CC(C)(O)C(OC(C)=O)C(C)O3)C(O)C(C)O2)C(O)C(C)O1 (stereo not given) | 1µM* | -4% | 1.3µM* | x | -8% | x
CCC1(C2=NCCN2)Cc2ccccc2O1 (stereo not given) | -3% | 12µM*! | -1% | -8% | u | -24
COc1cccc(NC(=O)C2CCC(CNS(=O)(=O)c3ccc4c(c3)CC(C)N4C(C)=O)CC2)c1 (stereo not given) | -14% | 19% | 30% | u | 9% | -5
Cc1ccccc1NC(=NCCCN1CC1)Nc1ccccc1C | x | u | x | x | 21µM* | -8
CC[C@@]1(O)C(=O)OCc2c1cc1n(c2=O)Cc2cc3c(O)cccc3nc2-1 | u | x | 0.35µM* | x | x | x
CCC[CH2][Sn]([Cl])([Cl])[Cl] | -9% | x | -6% | x | x | x
Oc1ccccc1/C=N/NP(=S)(c1ccccc1)c1ccccc1 | 6% | -15% | 11µM* | u | 18% | -11
ClCCN(CCCl)c1ccc(C=Cc2ccncn2)cc1 | x | u | x | x | 15µM* | -26
C#CCOS(=O)OC1CCCCC1Oc1ccc(C(C)(C)C)cc1 (stereo not given) | -23% | x | u | x | x | x
S=C=Nc1cccc2ccccc12 | 13µM* | x | 6.3µM* | x | x | x
COC(=O)c1ccccc1C(=O)c1ccc(OCCN2CCCCC2)cc1 | -7% | -6% | -9% | x | u | x
O=C(CN1C(=O)C(=O)N(C2CCCC2)C1=O)Nc1cc(Cl)ccc1[N+](=O)[O-] | x | -3% | x | 0% | u | 8
CCn1ccnc1CN1CCCC(C(=O)c2ccc(SC)cc2)C1 (stereo not given) | 6.3µM* | 1% | 1.6µM* | -6% | 8% | 5
COC(=O)Nc1ccc(N=C(N)N[N+](=O)[O-])cc1 | -2% | -9% | 17% | 1% | -4% | 10
COc1ccc(C(=O)Nc2ccccc2-c2nnn(CC(=O)Nc3ccc4c(c3)OCCO4)n2)cc1 | -12%[0.365 µM] | 4% | -18% | -2% | 16µM* | 0
CCOP(=S)(OCC)OCCSCC | -3% | x | 25% | x | x | x
O=C(Nc1ccc(Cl)cc1)Nc1nccs1 | 5% | 5.8µM* | -8% | u | 7.3µM* | -5
COC(=O)[C@]12C(=O)C(C)=C(O)[C@@]1(C)C(C)=CC1[C@@]34CC[C@@H](OC(C)=O)C(C)(C)C3C(C[C@]12C)OC4=O (stereo not given in full) | -5% | -4% | u | -2% | 4% | 11
COC(=O)C1=C(c2cc3ccccc3o2)C[C@@H]2CC[C@H]1N2C(=O)N1CCCCC1 | x | 12µM* | x | x | u | -4
CC1OC(OC2CC(O)C3(CO)C4C(O)CC5(C)C(C6=CC(=O)OC6)CCC5(O)C4CCC3(O)C2)C(O)C(O)C1O (stereo not given) | x | 6.5µM* | x | x | u | 15
Cn1c(=O)oc2cc(S(=O)(=O)N3CCc4ccccc43)ccc21 | -9% | -3% | -4% | u | u | 25
CC[n+]1c(-c2ccccc2)c2cc(N)ccc2c2ccc(N)cc21 | 11µM* | -7% | u | x | -3% | -3
Cc1c(C(=O)NCCC2=CCCCC2)oc2ccc(S(=O)(=O)N3CCC4(CC3)OCCO4)cc12 | -1% | 24% | -2% | -13% | u | 29
SMILES | Gal4-VP16 FLuc | SW480 rerep | RORg inh | Chronic BCR inh | MCF10A rereplic | Giardia kill
CCCCCn1c(=O)c(C(=O)Nc2ccccc2Cl)c(O)c2ccccc21 | -5% | -1% | 1% | 4% | -5% | -3
O=Cc1cn(Cc2c(F)cccc2Cl)c2ccccc12 | u | -20% | -41% | -18% | u | 15
O=C(O)c1ccccc1Sc1c([N+](=O)[O-])cc(C(F)(F)F)cc1[N+](=O)[O-] | u | 5% | u | u | u | 1
CCOC(=O)C(O)(c1ccc(NC(=S)NC(=O)c2ccc(Cl)cc2Cl)cc1)C(F)(F)F (stereo not given) | 10µM* | u | 6.3µM* | u | u | 4
CC(=O)O[C@H]1C(=O)[C@@]2(C)C([C@H](OC(=O)c3ccccc3)[C@]3(O)C[C@H](OC(=O)[C@H](O)[C@@H](NC(=O)c4ccccc4)c4ccccc4)C(C)=C1C3(C)C)[C@]1(OC(C)=O)CO[C@@H]1C[C@@H]2OC(=O)[C@H](C)NC(=O)c1ccc(-c2c3ccc(=O)cc-3oc3cc(O)ccc23)c(C(=O)O)c1 (stereo not given in full) | -6%[10 µM] | x | -4%[10 µM] | x | x | x
O=c1[nH]c(=S)[nH]c(O)c1/C=C1/C=c2ccccc2=N1 | 13µM* | u | 13µM* | u | u | 21
O=c1[nH]c(O)c(/C=C2\C=Nc3ccc(OCc4ccccc4)cc32)c(=O)[nH]1 | -16% | 21µM* | -8% | 0% | u | -4
O=C(N/N=C/c1c(O)n(Cc2ccccc2)c(=O)[nH]c1=O)c1ccccc1O | u | 9% | 11µM* | u | u | -19
CC(=O)c1cn(Cc2ccccc2F)c2ccccc12 | 7.1µM* | -1% | 28% | u | 28% | 6
O=Cc1cn(Cc2ccccc2F)c2ccccc12 | -15%[10 µM] | u | 2µM* | u | 20% | -9
N#CC(C#N)=NNc1ccc([N+](=O)[O-])cc1 | u | u | u | 24% | 18µM* | 8
COc1ccc(CNc2oc(-c3cccc4ccccc34)nc2P(=O)(OC)OC)cc1 | -16% | 18µM* | 25% | u | 21µM* | 27
Cc1ncc(CN2CCCC(C(=O)c3cccc(Cl)c3)C2)s1 (stereo not given) | -5% | -41% | 14% | u | 14% | -22
Clc1ccc(C2=CCC[C@H]3CC[C@@H]2N3)cn1 | 1% | x | 10% | x | x | x
O=C(Nc1cc(C(F)(F)F)cc(C(F)(F)F)c1)c1cc(Cl)ccc1O | 1µM* | x | 0.89µM* | x | x | x
CC(=O)Nc1c2sscc-2n(C)c1=O | 0.25µM* | x | 0.4µM* | x | x | x
CC(C)(C)NC(=S)/N=C(\N)N[N+](=O)[O-] | u | 24% | 10µM* | 2% | -2% | -4
O=C(O)C(Cl)(Cl)Br | -7% | x | 4% | x | x | x
N#CC1=C(N)Oc2c(c(=O)oc3ccccc23)C1c1ccncc1 (stereo not given) | -4% | -6% | -16% | 0% | 8% | 21
COc1ccc(CNC[C@@H](CCCCN(C)Cc2ccc(OC)cc2)N2C[C@H](c3ccccc3)N(CCc3ccc(Cl)c(Cl)c3)C(=O)C2=O)cc1 | 5µM* | -8% | 5.6µM* | u | u | 7
C[C@@H]1CO1 | -14% | x | 2% | x | x | x
CC(C)CCCC1(C)C=Cc2c(O)c3c(c(CCC(C)C)c2O1)OC12C(CC4CC1C(C)(C)OC2(CCC(C)C(=O)O)C4O)C3=O (stereo not given) | -5% | x | 4% | x | x | x
Cn1c(=O)oc2cc(S(=O)(=O)N3CCC(C(=O)N4CCN(c5ccc(F)cc5)CC4)CC3)ccc21 | -9% | u | 4% | u | u | 6
CCCCCn1c(=O)c(C(=O)NCCc2ccccc2)c(O)c2ccccc21 | u | 3% | u | 11% | 23µM* | -1

Assay outcomes as filed in PubChem.
